From PubChem
TrxR1 substrate – qHTS Assay for Substrates of Mammalian Selenoprotein Thioredoxin Reductase 1 (TrxR1): qHTS | hit rate 0.01% among 390,000 | purified TrxR1 substrate turnover, NADPH consumption readout | Potency, µM (top dose mostly 114 µM) | AID 588456, 2011; further: nearly all actives have a fitted effect of over 50% in size
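Rat TrxR1, dispensed at 90 nM, was prereduced with 400 uM NADPH (final) for 5 min at ~22 deg C, then incubated with compound 15 min before 400 uM selenite. A first-read NADPH fluorescence drop versus no-compound background flagged substrates.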
FBPA coupling cs – qHTS Assay for Inhibitors of Fructose-1,6-bisphosphate Aldolase from Giardia Lamblia: Coupling assay counterscreen | coupling enzyme system counterscreen, AmpLite Red fluorescence | activity change, negative = inhibition, % at 58.2 µM, hits read low | hit rate 0.67% among 290,000 | AID 2472, 2010; in the data active means activity change below about -30%
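Counterscreen lacking aldolase: glyceraldehyde-3-phosphate coupling-enzyme reagent preincubated 10 min at RT with compound (at 57.5 uM final), then substrate/coupling system with AmpLite Red added; fluorescence read at 525/598 nm after 20 min RT.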
rTrxR1 inhibitor – qHTS Assay for Inhibitors of Mammalian Selenoprotein Thioredoxin Reductase 1 (TrxR1): qHTS; Thioredoxin reductase 1, cytoplasmic (Rattus norvegicus), O89049; recombinant rTrxR1, NADPH fluorescence consumption, selenite substrate; Potency, µM (top dose mostly 114 µM), usual class: inhibitors; hit rate 1% among 390,000; further: nearly all actives have a fitted effect of over 65% in size
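Rat TrxR1 (90 nM in the dispensed reagent) was pre-reduced with 400 uM NADPH for 5 min at room temperature, then incubated with compound for 15 min. After 400 uM selenite was added, NADPH fluorescence (Ex 340/Em 450 nm) was followed for 8 min.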
GALK inh – qHTS Assay for Inhibitors of Human Galactokinase (GALK); P51570; Purified GALK, Kinase-Glo residual ATP luminescence; Potency, µM (series often up to 57.5 µM), hits mostly inhibitors; hit rate 0.007% among 270,000
Target sequence (P51570 whole entry, looked up): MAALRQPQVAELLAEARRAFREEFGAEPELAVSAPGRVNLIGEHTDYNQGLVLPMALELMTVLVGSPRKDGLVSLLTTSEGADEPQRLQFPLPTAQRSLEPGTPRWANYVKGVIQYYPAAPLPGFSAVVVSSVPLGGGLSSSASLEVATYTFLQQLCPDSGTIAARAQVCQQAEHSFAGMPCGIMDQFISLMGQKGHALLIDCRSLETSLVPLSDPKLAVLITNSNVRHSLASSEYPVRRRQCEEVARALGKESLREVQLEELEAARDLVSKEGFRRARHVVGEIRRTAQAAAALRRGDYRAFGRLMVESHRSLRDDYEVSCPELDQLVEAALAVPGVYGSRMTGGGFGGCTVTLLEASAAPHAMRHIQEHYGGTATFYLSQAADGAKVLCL
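Luminescence from leftover ATP (Ultra-Glo luciferase/luciferin) served as read-out after a 1 h room-temperature reaction of 5 nM GALK with 35 uM ATP and 100 uM galactose.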
RORg inh – qHTS for inhibitors of ROR gamma transcriptional activity. Drosophila S2 Gal4-RORgamma UAS-luciferase reporter, 20 h. Potency, µM (highest dose often 53.6 µM), usual class: inhibitors. hit rate 5.4% among 310,000. AID 2551, 2010; further: nearly all actives have a fitted effect of over 60% in size
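Using a luciferase readout, inhibitors were identified by reduced reporter activity in Drosophila cells coexpressing a copper-inducible Gal4–ROR gamma fusion and UAS-driven Photinus luciferase, incubated 20 hr after 700 uM copper sulfate.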
Gal4-VP16 FLuc – VP16 counterscreen qHTS for inhibitors of ROR gamma transcriptional activity; Drosophila S2 Gal4-VP16 UAS-luciferase, luminescence, 20 h; Potency, µM (doses to about 53.6 µM), hits mostly inhibitors; hit rate 3.5% among 310,000; AID 2546, 2010;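 further: Gal4-VP16 expression switched on by copper sulfate through the metallothionein promoter; nearly all actives have a fitted effect of over 50% in size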
Large screens that a line does not name were inactive. Compounds with a hit are over-represented: about 5.9% of the library has one in this group of screens. Unless noted, the call rests on the fitted dose curve; in most records, active means well fitted curve in the direction sought with a large enough effect; inconclusive means small, poorly fitted or top-dose-only effect, or another doubt; inactive means no such curve, though single readings can be large; an effect the other way counts as inactive or inconclusive.

CCOC(=O)c1c(C)[nH]c(C)c1C(=O)COC(=O)/C=C/c1ccco1	rTrxR1 inhibitor 20µM (no result: FBPA coupling cs, GALK inh, RORg inh, Gal4-VP16 FLuc)
CC(=O)Nc1cccc(NC(=O)COc2ccccc2C)c1	none
Oc1ccccc1CNc1cnc2ccccc2c1	RORg inh inconclusive, Gal4-VP16 FLuc inconclusive
CN(CCCC(=O)Nc1ccncc1)S(=O)(=O)c1ccc(Cl)cc1	Gal4-VP16 FLuc 15.8µM
CN(C)C=NCCn1c(N2CCOCC2)nc2c1c(=O)n(C)c(=O)n2C	none
COCCn1c(=S)[nH]c2cc(C(=O)N(CCO)Cc3ccccc3)ccc2c1=O	RORg inh 11µM, Gal4-VP16 FLuc inconclusive
CCOC(=O)N/N=C/c1cn(CCCOc2ccc(C)cc2)c2ccccc12	RORg inh 1.4µM, Gal4-VP16 FLuc 1.8µM
Nc1nonc1-n1nnc(C(=O)N/N=C/c2c(Cl)cccc2Cl)c1CSC1=NCCS1	none
O=C(COc1ccccc1)Nc1nnc(-c2ccc(Cl)cc2)o1	RORg inh 7.1µM, Gal4-VP16 FLuc 5.6µM (no result: FBPA coupling cs)
CCOC(=O)c1ccc(CN(Cc2ccccc2C)S(=O)(=O)c2ccc(C(C)(C)C)cc2)cc1	none (no result: FBPA coupling cs, GALK inh, RORg inh, Gal4-VP16 FLuc)
COC(CN(C(=O)CCl)C(C(=O)NC1CCCCC1)c1ccc(C)cc1)OC (stereo not given)	rTrxR1 inhibitor 40µM
O=Nc1c(O)[nH]c2ccc(F)cc12	none
CCC1Sc2ccc(S(=O)(=O)Nc3ccc(OC)cc3)cc2NC1=O (stereo not given)	none (no result: FBPA coupling cs)
COc1ccc(N2CCN(CCC(=O)c3ccc4ccccc4c3)CC2)cc1	rTrxR1 inhibitor 1.8µM, RORg inh inconclusive, Gal4-VP16 FLuc inconclusive (no result: GALK inh)
NC1=NN=C(N2N=C(c3ccco3)CC2(O)C(F)(F)F)n2ncnc2C1 (stereo not given)	none
COc1ccc(OC)c(Nc2nc(-c3sc(N)nc3C)cs2)c1	FBPA coupling cs -31, rTrxR1 inhibitor inconclusive
Cc1ccc(/C=N/NC(=O)C(O)c2ccccc2)o1 (stereo not given)	none
O=C(NC(=S)Nc1ccccc1N1CCCCC1)c1ccccc1	RORg inh 1.4µM, Gal4-VP16 FLuc 7.9µM
Cc1ccc(C)c2sc(NC(=O)C3CC3)nc12	none (no result: GALK inh)
O=C(NC(=S)Nc1cccc(NC(=S)NC(=O)c2ccco2)n1)c1ccco1	RORg inh 0.0891µM, Gal4-VP16 FLuc 0.794µM
CCOC(=O)c1cccc(OC(=O)CCNC(=O)c2ccc(Cl)cc2)c1	none (no result: FBPA coupling cs, GALK inh, RORg inh, Gal4-VP16 FLuc)
N#Cc1ccccc1NC(=O)COC(=O)C1CCN(C(=O)c2ccc(Cl)cc2)CC1	none (no result: FBPA coupling cs, GALK inh, RORg inh, Gal4-VP16 FLuc)
NC(=O)C1CCN(C(=O)c2cnn(-c3ccccc3)c2NC(=O)c2cccc(F)c2)CC1	none
Oc1ccc(COCc2ccccc2)c2cccnc12	RORg inh 0.56µM, Gal4-VP16 FLuc inconclusive
CNC(=S)N1N=C(c2ccc(C)cc2)CC1c1ccc(Br)cc1 (stereo not given)	none
COc1ccc(C(=O)Nc2sc(C(=O)N(C)C)c(C)c2C#N)cc1[N+](=O)[O-]	RORg inh inconclusive, Gal4-VP16 FLuc 15.8µM (no result: GALK inh)
COc1cc(/C(O)=C(\C#N)c2nc3ccccc3[nH]2)cc(OC)c1OC	RORg inh 11µM, Gal4-VP16 FLuc inconclusive
COc1ccc(NC(=O)CC(C)C)c([N+](=O)[O-])c1	none
COC(=O)c1ccc(COc2ccccc2/C=N/Nc2cccc(C(=O)O)c2)cc1	none
CCOC(=O)CSC1=NC(=O)/C(=C\c2ccc(OC(C)=O)cc2)S1	rTrxR1 inhibitor 8.91µM
C/C=C\C=C/C(=O)Nc1cccc(C2=NOC3(C2)C[C@@H](C(N)=O)N(C(=O)/C=C/CC)C3)c1 (stereo not given in full)	rTrxR1 inhibitor 15.8µM
CCOC(=S)NC(=O)c1sc2ccccc2c1Cl	RORg inh 1.3µM, Gal4-VP16 FLuc 5.6µM
O=C(Cc1ccc(Cl)cc1)Nc1ccncc1	RORg inh inconclusive, Gal4-VP16 FLuc 2.82µM
COC(=O)CSc1nc(SC)nc2c1sc1nc(-c3ccco3)c3c(c12)CC(C)(C)OC3	none (no result: FBPA coupling cs, GALK inh, RORg inh, Gal4-VP16 FLuc)
CCc1[nH]nc2c1C(c1ccsc1)C(C#N)=C(N)O2 (stereo not given)	none
COc1ccc(CNc2nc(NCc3ccc(OC)cc3)n(S(C)(=O)=O)n2)cc1	none
CCC(=O)NC(=S)Nc1cccc(NC(=O)c2ccccc2)c1	rTrxR1 inhibitor inconclusive, RORg inh 5.01µM, Gal4-VP16 FLuc inconclusive
Cc1cc(C)c2sc(NNC(=O)c3ccc(S(=O)(=O)N4CCc5ccccc5C4)cc3)nc2c1	RORg inh 4.5µM, Gal4-VP16 FLuc 5µM (no result: GALK inh)
COc1cc2[nH]c(Cl)c([N+](=O)[O-])c2cc1OC	FBPA coupling cs -48, rTrxR1 inhibitor 1.4µM
CCc1nnc(NC(=O)c2cc(Cl)ccn2)s1	rTrxR1 inhibitor inconclusive, RORg inh 4.5µM, Gal4-VP16 FLuc 7.1µM
CC(OC(=O)c1ccc(C(C)(C)C)cc1)C(=O)NC1CCCCC1C (stereo not given)	Gal4-VP16 FLuc 14µM (no result: FBPA coupling cs)
COc1cc(OC)cc(-c2nc3ccccc3c(=O)n2OC(=O)c2ccc(Br)cc2)c1	RORg inh 10µM, Gal4-VP16 FLuc 11µM
CCN1CCN(CCNC(=O)c2ccc3c(c2)N(Cc2ccc(F)cc2)C(=O)/C(=C/c2ccccc2)S3)CC1	RORg inh 16µM, Gal4-VP16 FLuc inconclusive
